Tau fibril ThT = qHTS for Inhibitors of Tau Fibril Formation, Thioflavin T Binding. Microtubule-associated protein tau (Homo sapiens), P10636. recombinant tau K18 P301L, heparin-induced fibrillization, ThT fluorescence. Potency, µM (doses to about 57.4 µM), for the others: at the highest dose activity, negative = inhibition, hits mostly inhibitors. 270,000 tested, 2.1% active; note: potency is the fitted concentration of half-maximal effect; nearly all actives have a fitted effect of over 55% in size
Target sequence (P10636 561-689 P618L limits assumed): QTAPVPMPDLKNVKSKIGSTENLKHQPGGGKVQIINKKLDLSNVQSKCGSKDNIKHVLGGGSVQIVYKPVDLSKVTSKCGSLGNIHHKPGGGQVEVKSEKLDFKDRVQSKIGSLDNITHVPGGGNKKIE
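Recombinant human tau K18 fragment […] carrying P301L, 15 uM unlabeled plus 0.24 uM Alexa 594-labeled, was fibrillized with 20 uM heparin in 100 mM sodium acetate pH 7 for 6 hr at 37 C; 30 uM ThT fluorescence read after 1 hr.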
KDM4E inh = qHTS Assay for Inhibitors of Human Jumonji Domain Containing 2E (JMJD2E); JMJD2E catalytic domain, FDH-coupled NADH fluorescence (FDH is formaldehyde dehydrogenase); Potency, µM (titrated, usually from 57.1 µM), without a hit: at the top dose activity change, negative = inhibition, most hits filed as inhibitors; 230,000 tested, 1.6% active; active = well fitted inhibition curve with a large enough effect, not every such curve was filed as active; inconclusive = small, poorly fitted or top-dose-only effect, or another doubt; inactive = no such curve, though single readings can be large or run the other way;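 note: potency is the fitted concentration of half-maximal effect; 0% = wells with enzyme and -100% = buffer wells without enzyme; nearly all actives have a fitted effect of over 50% in size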
Target sequence (B2RXH2 1-337 limits assumed): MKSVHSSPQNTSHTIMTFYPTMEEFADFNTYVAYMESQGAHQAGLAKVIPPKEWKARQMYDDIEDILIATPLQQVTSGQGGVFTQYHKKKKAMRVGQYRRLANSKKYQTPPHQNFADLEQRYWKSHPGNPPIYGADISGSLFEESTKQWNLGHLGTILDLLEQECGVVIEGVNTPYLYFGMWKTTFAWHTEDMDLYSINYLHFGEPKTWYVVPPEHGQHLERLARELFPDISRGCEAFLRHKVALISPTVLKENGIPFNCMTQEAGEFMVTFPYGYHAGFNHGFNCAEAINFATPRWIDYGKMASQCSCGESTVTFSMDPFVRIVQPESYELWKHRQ
Tau fluor cs = Counterscreen qHTS for Inhibitors of Tau Fibril Formation, Fluorescence Polarization. tau K18 P301L (four-repeat tau fragment) Alexa594 fluorescence, heparin fibrillization. Potency, µM (titrated, usually from 57.7 µM), for inactives: top-dose activity change, negative = decrease. 280,000 tested, 0.93% active. AID 1463, 2008; note: potency is the fitted concentration of half-maximal effect; nearly all actives have a fitted effect of over 55% in size
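Human K18 P301L tau (15 uM unlabeled plus 0.24 uM Alexa 594-labeled, final) in 100 mM sodium acetate pH 7 was mixed with compound and 20 uM heparin and incubated 6 hr at 37 C.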
Tau fibril FP = qHTS for Inhibitors of Tau Fibril Formation, Fluorescence Polarization; Microtubule-associated protein tau (Homo sapiens), P10636; K18 P301L tau heparin fibrillization, Alexa594 FP, 6 h; Potency, µM (doses to about 57.7 µM), without a hit: at the top dose activity, negative = inhibition, most hits filed as inhibitors; 280,000 tested, 0.39% active; AID 1468, 2008; note: potency is the fitted concentration of half-maximal effect; nearly all actives have a fitted effect of over 55% in size
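Recombinant K18 P301L […], labeled with Alexa 594 at 0.24 uM over 15 uM unlabeled; heparin inducer 20 uM final; 37 C, 6 hr; FP endpoint.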
Coupling enz = qHTS Assay for Inhibitors of Fructose-1,6-bisphosphate Aldolase from Giardia Lamblia: Coupling assay counterscreen; 290,000 tested, 0.67% active; activity change, negative = inhibition, % at 58.2 µM, hits read low; coupling enzyme system counterscreen, AmpLite Red fluorescence; in the data active = activity change below about -30%
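First, compound is pin-transferred into glyceraldehyde-3-phosphate coupling-enzyme reagent at 57.5 uM final and held 10 min at RT. Next, substrate, coupling system and AmpLite Red are added. After 20 min RT, fluorescence (525/598 nm) is read.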
Active calls of the source: *; ? = inconclusive; · = not tested or not shown; [ ] = another dose, or the depositor's remark. A selection: hits, their analogues and other compounds. The true share with any hit is near 3%. Unless noted, calls come from the whole dose curve; as a rule, active = well fitted curve in the direction sought with a large enough effect; inconclusive = small, poorly fitted or top-dose-only effect, or another doubt; inactive = no such curve, though single readings can be large; an effect the other way counts as inactive or inconclusive. Unless noted, % is set by controls: 0 for no effect and ±100 for the full control effect.

SMILES	Tau fibril ThT	KDM4E inh	Tau fluor cs	Tau fibril FP	Coupling enz
Cc1nc2ccccn2c(=O)c1NC(=O)c1ccc(C(F)(F)F)cc1	-4%	·	-2%	-6%	·
Oc1ccc(/C=C/c2nc(-c3ccccc3O)n(-c3ccccc3)n2)c(O)c1	?	·	5.6µM*[quencher]	?	·
COc1ccc(SN=C2C(C)=CC(=O)C=C2C)cc1	2.8µM*	-4%	?	?	3
C=CCOc1ccc2c(c1)C(=NO)c1cc(OCC=C)ccc1-2	7.9µM*	-1%	?	?	-2
COc1cccc(C2CC(=O)N3CN(c4cccc(Cl)c4C)CSC3=C2C#N)c1OC (stereo unspecified)	28µM*	?	?	32µM*	-14
Cc1ccc(S(=O)(=O)c2nnn(CC(=O)Nc3ccccc3C)c2N)cc1	0%	·	-8%	-9%	·
COc1ccc2c(c1)/C(=N/OC(=O)c1cccs1)CCC2	-21%	-3%	-17%	-11%	-3
Cc1cccc(NC(=O)C2CCCN2S(=O)(=O)c2ccc3nc(-c4ccccc4)[nH]c3c2)c1 (stereo unspecified)	1%	·	20µM*[quencher]	?	·
COc1ccccc1N1C(=O)CC(Nc2ccc(N3CCOCC3)cc2)C1=O (stereo unspecified)	28µM*	?	-20%	-7%	-23
S=C(Nc1ccc(Cl)cc1)Nc1cccc2cnccc12	25µM*	14µM*	?	?	-48*
CCCN(C(=O)CCc1nc(-c2ccc(C)cc2)no1)c1ccc(OCC)cc1	?	·	-23%	-5%	·
O=C1C(Cl)=C(N2CCCCCC2)C(=O)N1c1ccccc1Cl	·	·	·	·	5
O=[N+]([O-])c1ccc(O)c(Nc2ncnc3ccc(Br)cc23)c1	16µM*	-4%	-30%	4%	0
O=C(CCCCCNC(=O)c1ccccc1)N/N=C/c1ccco1	-7%	-2%	-3%	-4%	2
CC(=O)C(=O)O	·	·	·	·	-1
Cc1cccc(NC(=O)CC2Nc3cccc4cccc(c34)NC2=O)c1 (stereo unspecified)	?	?	8.9µM*[quencher]	1%	-25
COc1ccc(/C=N/Nc2ncccc2[N+](=O)[O-])c(OC)c1	13µM*	-3%	?	1%	-4
Brc1cccc(C2Nc3cccc4cccc(c34)N2)c1	·	·	·	·	-4
O=C1/C(=C/c2ccc([N+](=O)[O-])cc2)C=C(c2ccccc2)N1c1ccccc1	-11%	-3%	-11%	-2%	2
O=C(Nc1ccc(S(=O)(=O)NCc2ccccc2)cc1)Nc1ccc2c(c1)OCO2	?	1%	4µM*[quencher]	?	0
COc1ccc(/C=N/Nc2cc(N3CCCC3)nc(N3CCCC3)n2)cc1	?	?	?	-3%	-40*
CCc1nn(CC(=O)Nc2ccc(C)c(F)c2)c(=O)c2cc3cc(C)ccc3n12	-2%	·	-4%	5%	·
COc1cc(/C=C2\SC(=S)N(N(C)c3ccccc3)C2=O)ccc1O	25µM*	-20%	25µM*[quencher]	-4%	2
CCCCc1cc2c(cn1)C(=O)C(C)(OC(C)=O)C(=O)C2 (stereo unspecified)	-2%[11.5 µM]	-11%[11.4 µM]	-1%[11.6 µM]	6%[11.6 µM]	-2
COC(=O)[C@H]1[C@H]2C[C@@H]3c4[nH]c5cc(OC)ccc5c4CCN3C[C@H]2C[C@@H](OC(=O)c2cc(OC)c(OC)c(OC)c2)[C@@H]1OC	?	?	13µM*[quencher]	7%	·
SMILES	Tau fibril ThT	KDM4E inh	Tau fluor cs	Tau fibril FP	Coupling enz
CN1CCN(c2cc(N3CCN(C(=O)c4ccco4)CC3)c3c4c(onc24)-c2ccccc2C3=O)CC1	·	·	·	·	-23
COc1ccc(CCNC(=O)CCCn2c(=O)c3ccccc3n(Cc3ccccc3)c2=O)cc1OC	-9%	·	-11%	-1%	·
COc1cc(Nc2nc3ccccc3c3nnc(C)n23)cc(OC)c1	-7%	·	-20%	-15%	·
COc1ccc(C(=O)/C=C/c2ccc(OC)c(O)c2)c(F)c1	1%	-4%	-2%	-4%	-11
O=[N+]([O-])c1ccc(-n2nnnc2-c2ccccc2)c([N+](=O)[O-])c1	14µM*	-21%	11µM*[quencher]	?	-24
Cc1cc2c3c(c1)C(C)(c1ccccc1)CC(C)(C)N3C(=O)C21C(C#N)=C(N)OC2=C1C(=O)CC(C)(C)C2 (stereo unspecified)	-19%	-9%	-12%	13%	-7
COc1cccc(-n2c(N)c(-c3nc4ccccc4[nH]3)sc2=S)c1	7.9µM*	-2%	16µM*[quencher]	13%	-6
Cc1[nH]nc(Nc2ccc(Br)cc2)c1[N+](=O)[O-]	6.3µM*	-13%	-28%	-2%	-1
CSC1=NSC2=NC(=O)/C(=C/c3coc4ccccc4c3=O)C(=N)N12	18µM*	?	?	?	5
Cc1ccc(O)c(N=Cc2sc3ccccc3c2Cl)c1	?	25µM*	-10%	-4%	1
COC(=O)NC(CCc1ccccc1)C(C(C)=O)C(=O)OC (stereo unspecified)	5%	-3%	7%	3%	-2
COCc1ccc(O)c2ncccc12	-19%	10µM*	-15%	-7%	-4
COc1ccc(-c2nc3cnc(Oc4cccc(Cl)c4)nc3n(C3CC3)c2=O)cc1	·	·	·	·	5
CCOC(=O)c1ccc(NC(=O)CSc2nnc(CNc3ccc(OC)cc3)n2C)cc1	14µM*	?	-28%	?	-27
O=C1C(Cl)=C(N2CCOCC2)C(=O)N1c1ccccc1Cl	14µM*	3%	?	20µM*	-4
Fc1cccc(CSc2nc(NCCc3ccccc3)c3ccccc3n2)c1	?	·	-27%	2%	·
CC(=O)Oc1cc2cccc(OC(C)=O)c(=O)c2c(OC(C)=O)c1OC(C)=O	3.5µM*	11µM*	8.9µM*[quencher]	16µM*	0
Cc1[nH][nH]c(=O)c1C(c1c(C)[nH][nH]c1=O)c1cn(Cc2ccccc2Cl)c2ccccc12	11µM*	?	-18%	?	-43*
Cc1cc(NC(=O)c2ccccc2F)ccc1-c1nc2ccccc2s1	?	·	-7%	-9%	·
CCc1cccc2cc(C(O)CNC(C)(C)C)oc12 (stereo unspecified)	·	·	·	·	2
COc1ccc(C=Nc2cccnc2N)cc1	·	·	·	·	0
COc1cc(/C=C(\C#N)C(=O)Nc2cccc(C(=O)O)c2)ccc1OCc1ccc(F)cc1	·	·	·	·	1
CCCCc1nc2c(c3c1C[C@H](C)OC3)CN(C(=O)c1cc(I)ccc1F)CC2	-13%[11.5 µM]	4%[11.4 µM]	-20%[11.6 µM]	-4%[11.6 µM]	1
Cc1ccc(NS(=O)(=O)c2ccc(N3CCN(c4ccc(O)cc4)CC3)c([N+](=O)[O-])c2)c(C)c1	14µM*	-6%	11µM*[quencher]	8%	-3
